Counter-ions that a name gives are not always drawn. ± gives the standard deviation of the averaged measurements.
What follows are compounds tested on E. coli TESEC Mtb DapB (assay: growth (OD600 after 10 h); higher = more growth (less inhibition)). Conditions: arabinose induction (level): Low; compound 0.1 mM; raw OD600 reference: median of DMSO wells 0.227, cell-free background 0.041.
Protocol: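 TESEC E. coli strains in which the native enzyme is deleted and replaced by arabinose-inducible Mtb Asd, DapB, CysH or TrpD, each grown in its selective medium. Strains were screened against the Prestwick library at 0.1 mM and 1% DMSO in 384-well format at low and high arabinose induction. Growth is read as OD600 after 10 h in triplicate.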

Row | Compound | growth
1 | COc1cc(C(=O)NS(=O)(=O)c2ccccc2C)ccc1Cc1cn(C)c2ccc(NC(=O)OC3CCCC3)cc12 [Zafirlukast] | 0.213 ± 0.033
2 | NNc1nncc2ccccc12 [Hydralazine hydrochloride] | 0.229 ± 0.033
3 | Nc1c2c(nc3ccccc13)CCCC2O (racemic) [Hydroxytacrine maleate (R,S)] | 0.205 ± 0.015
4 | CCN(CC)CCOC(=O)C1(C2CCCCC2)CCCCC1 [Dicyclomine hydrochloride] | 0.183 ± 0.041
5 | O=C(Oc1cccc2cccnc12)c1ccccc1 [Benzoxiquine] | 0.201 ± 0.015
6 | O=C1CC2(CCCC2)CC(=O)N1CCCCN1CCN(c2ncccn2)CC1 [Buspirone hydrochloride] | 0.226 ± 0.035
7 | CCN(CC)C(=O)C1(c2ccccc2)CC1CN (stereo not given) [Milnacipran hydrochloride] | 0.259 ± 0.026
8 | CCN(CC)CC#CCOC(=O)C(O)(c1ccccc1)C1CCCCC1 (stereo not given) [Oxybutynin chloride] | 0.172 ± 0.034
9 | C[C@]12C=CC(=O)C=C1CC[C@H]1[C@@H]3C[C@@H](O)[C@](O)(C(=O)CO)[C@@]3(C)C[C@H](O)[C@@]12F [Triamcinolone] | 0.229 ± 0.022
10 | O=C(CCCCC(=O)Nc1c(I)cc(I)c(C(=O)O)c1I)Nc1c(I)cc(I)c(C(=O)O)c1I [Iodipamide] | 0.239 ± 0.03
11 | CCN(CCO)CCCC(C)Nc1ccnc2cc(Cl)ccc12 (stereo not given) [Hydroxychloroquine sulfate] | 0.24 ± 0.04
12 | Cc1ccsc1/C=C/C1=NCCCN1C [Morantel tartrate] | 0.294 ± 0.089
13 | Cc1noc(NS(=O)(=O)c2ccc(N)cc2)c1C [Sulfisoxazole] | 0.205 ± 0.022
14 | C=CCOc1ccccc1OCC(O)CNC(C)C (stereo not given) [Oxprenolol hydrochloride] | 0.225 ± 0.031
15 | CCOc1ccc2c(c1)C(C)=CC(C)(C)N2 [Ethoxyquin] | 0.205 ± 0.024
16 | CC1Cc2ccccc2N1NC(=O)c1ccc(Cl)c(S(N)(=O)=O)c1 (stereo not given) [Indapamide] | 0.216 ± 0.021
17 | CCC(=O)OCC(=O)[C@@]1(OC(=O)CC)[C@H](C)C[C@H]2[C@H]3[C@H]([C@@H](O)C[C@@]21C)[C@@]1(C)C=CC(=O)C=C1C[C@H]3Cl [Alclometasone dipropionate] | 0.215 ± 0.0041
18 | Cc1scc2c1N(C(=O)CN1CCN(C)CC1)c1ccccc1NC2=O [Telenzepine dihydrochloride] | 0.264 ± 0.071
19 | O=C1CC[C@@H](C(=O)N2CSC[C@H]2C(=O)O)N1 [Pidotimod] | 0.235 ± 0.037
20 | CCC1NC(=O)c2cc(S(N)(=O)=O)c(Cl)cc2N1 (stereo not given) [Quinethazone] | 0.238 ± 0.047

Row | Compound | growth
21 | CN1CCCN(C(c2ccccc2)c2ccc(Cl)cc2)CC1 (stereo not given) [Homochlorcyclizine dihydrochloride] | 0.215 ± 0.039
22 | C1N2CN3CN1CN(C2)C3 [Methenamine] | 0.218 ± 0.035
23 | CC(C)(O/N=C(\C(=O)N[C@@H]1C(=O)N2C(C(=O)[O-])=C(C[n+]3ccccc3)CS[C@H]12)c1csc(N)n1)C(=O)O [Ceftazidime pentahydrate] | 0.0547 ± 0.0049
24 | CC(C(O)c1ccc(O)cc1)N1CCC(Cc2ccccc2)CC1 (stereo not given) [Ifenprodil tartrate] | 0.227 ± 0.036
25 | CCN(CC)CCNC(=O)c1ccc(N)cc1 [Procainamide hydrochloride] | 0.201 ± 0.0082
26 | CC[C@H]1OC(=O)[C@H](C)[C@@H](O[C@H]2C[C@@](C)(OC)[C@@H](O)[C@H](C)O2)[C@H](C)[C@@H](O[C@@H]2O[C@H](C)C[C@H](N(C)C)[C@H]2O)[C@](C)(O)C[C@@H](C)CN(C)[C@H](C)[C@@H](O)[C@]1(C)O [Azithromycin] | 0.0998 ± 0.09
27 | OC(CCN1CCCCC1)(c1ccccc1)C1CCCCC1 (stereo not given) [Trihexyphenidyl-D,L Hydrochloride] | 0.22 ± 0.018
28 | CN1C(C(=O)Nc2ccccn2)=C(O)c2ccccc2S1(=O)=O [Piroxicam] | 0.227 ± 0.068
29 | c1ccc(CN(CC2=NCCN2)c2ccccc2)cc1 [Antazoline hydrochloride] | 0.225 ± 0.043
30 | CCCc1nc2c(C)cc(-c3nc4ccccc4n3C)cc2n1Cc1ccc(-c2ccccc2C(=O)O)cc1 [Telmisartan] | 0.307 ± 0.039
31 | Nc1nc(F)nc2c1ncn2[C@@H]1O[C@H](CO)[C@@H](O)[C@@H]1O [Fludarabine] | 0.194 ± 0.028
32 | CN1CCOC(c2ccccc2)c2ccccc2C1 (stereo not given) [Nefopam hydrochloride] | 0.243 ± 0.036
33 | NCCCC(O)(P(=O)(O)O)P(=O)(O)O [Alendronate sodium] | 0.227 ± 0.019
34 | Clc1ccccc1C(c1ccccc1)(c1ccccc1)n1ccnc1 [Clotrimazole] | 0.0488 ± 0.0015
35 | O=C1c2cccc(O)c2C(=O)c2c(O)cccc21 [1,8-Dihydroxyanthraquinone] | 0.255 ± 0.067
36 | CC(N/C(=N\C#N)Nc1ccncc1)C(C)(C)C (stereo not given) [Pinacidil] | 0.232 ± 0.022
37 | COc1ccc2c(c1)c(CC(=O)OCC(=O)O)c(C)n2C(=O)c1ccc(Cl)cc1 [Acemetacin] | 0.185 ± 0.024
38 | O=C(O)c1ccccc1C(=O)Nc1ccc(S(=O)(=O)Nc2nccs2)cc1 [Phthalylsulfathiazole] | 0.239 ± 0.01
39 | c1ccc2c(c1)CCCC2C1=NCCN1 (stereo not given) [Tetrahydrozoline hydrochloride] | 0.226 ± 0.031
40 | Cc1nnc(NS(=O)(=O)c2ccc(N)cc2)s1 [Sulfamethizole] | 0.183 ± 0.0058

Source: the supplement of paper PMC9262897, “Low-cost anti-mycobacterial drug discovery using engineered E. coli” (Nature Communications, 2022)
